Unmarked numbers belong to inactive results. Rule as the data show it: active = inhibition above about 50%; inactive = the rest.

Prolyl endopeptidase-like (Mus musculus), sequence (Q8C167 whole entry, looked up): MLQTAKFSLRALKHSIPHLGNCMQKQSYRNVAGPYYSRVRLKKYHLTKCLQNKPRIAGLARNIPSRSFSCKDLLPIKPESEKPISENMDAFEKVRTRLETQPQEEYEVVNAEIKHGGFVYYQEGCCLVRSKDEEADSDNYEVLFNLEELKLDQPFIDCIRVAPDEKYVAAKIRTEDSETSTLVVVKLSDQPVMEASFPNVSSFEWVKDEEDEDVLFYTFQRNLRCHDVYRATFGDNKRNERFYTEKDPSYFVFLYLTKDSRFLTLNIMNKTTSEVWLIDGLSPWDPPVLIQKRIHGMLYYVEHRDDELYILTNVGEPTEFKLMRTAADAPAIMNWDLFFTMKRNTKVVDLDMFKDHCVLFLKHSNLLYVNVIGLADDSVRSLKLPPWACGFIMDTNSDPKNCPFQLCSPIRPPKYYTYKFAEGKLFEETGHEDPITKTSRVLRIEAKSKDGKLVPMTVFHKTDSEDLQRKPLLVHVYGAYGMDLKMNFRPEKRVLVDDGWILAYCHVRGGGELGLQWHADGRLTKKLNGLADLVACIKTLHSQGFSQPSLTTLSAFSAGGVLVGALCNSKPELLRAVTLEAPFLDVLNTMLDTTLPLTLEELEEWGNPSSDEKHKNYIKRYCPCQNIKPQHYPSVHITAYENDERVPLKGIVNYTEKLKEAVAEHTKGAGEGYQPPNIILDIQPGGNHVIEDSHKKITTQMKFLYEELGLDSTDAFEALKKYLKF

The assay has as its target Prolyl endopeptidase-like (Mus musculus) (UniProt Q8C167). The assay is described as follows: mouse PREPL enzyme inhibition by screening hits – biochemical, gel-based competitive ABPP, fluorescence, HTS hits, PREPL inhibitor project (AID 624481). The following applies: purified mouse PREPL, at 20 µM, hits give high values.
As for `CN1Cc2c(N3CCOCC3)nc3sc(C(=O)c4ccccc4)c(N)c3c2CC1(C)C`, the inhibition is -32%.

As to `CCC[C@@H](CN1CCC[C@H]1CN1C(N)=NC[C@@H]1Cc1ccccc1)N1C[C@@H]([C@H](C)CC)N(CCCC2CCCC2)C1=N`, the inhibition was 9%.

As for `CNC(=S)N1N=C(c2ccc(OC)cc2)CC1c1ccc(N(C)C)cc1` (stereo not given), the inhibition was -55%.

For `CCN1C(=O)CC(c2ccccc2)N(C2CCCC2)c2nc(Nc3ccc(C(=O)NC4CCN(C)CC4)cc3OC)ncc21` (stereo not given), the inhibition was -25%.

Take `CN1CCN(c2ccc(NC(=O)COc3ccc4ccccc4c3)cc2)CC1`: the inhibition is -21%.

Broadly, the inhibition is the change of the read-out against control, counted positive when it falls.

For the origin of these results see PubChem BioAssay AID624481 (The Scripps Research Institute Molecular Screening Center, 2012).
